According to PubChem BioAssay AID2685 (National Center for Advancing Translational Sciences (NCATS), 2010):
Hit rate of the full screen: of about 320,000 compounds, about 2,100 (0.66%) were called active. Another 53% or so got no clear call; they are omitted. Calls come from the whole dose curve; as a rule, active = well fitted inhibition curve with a large enough effect in the signal ratio, with a control signal flat (not every such curve was filed as active); inconclusive = small, poorly fitted or top-dose-only effect, or effect the other way, or a change in a side signal; inactive = flat fitted curve, though single readings scatter; the % refers to the signal ratio. What follows is part of a selection rich in actives, with near analogues and random picks from the rest.

Experiment: qHTS Assay for Lipid Storage Modulators in Drosophila S3 Cells;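 for cell number change: cells counted by Cell Tracker Red CMTPX staining in the red channel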; for lipid storage change, negative = inhibition: % is set by controls: 0 for no effect and ±100 for the full control effect
Conditions: BODIPY lipid droplet fluorescence, 18-24 h, cells fed with added oleic acid; cell number change: measured here: cell count max response; series mostly up to 46.1 µM
Outline: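 Laser-scanning cytometry quantifies lipid droplet accumulation (500–530 nm total intensity; droplet/cell object ratio) in oleic acid-fed (400 uM added) Drosophila S3 cells treated with a concentration series. 20 uM Triacsin C defined 100% inhibition.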
Potency is the fitted concentration of half-maximal effect.

| Compound | Potency | cell number change | lipid storage change, negative = inhibition |
| --- | --- | --- | --- |
| CC1CCC(N2CCN(c3ccc([N+](=O)[O-])cc3)CC2)CC1 (centres undefined) | inactive | -15.6% | – |
| O=C(O)c1ccc(-c2nc(-c3ccccc3)c(-c3cccs3)[nH]2)cc1 | inactive | 16.3% | – |
| COc1ccc(OCc2nnc(SCC(=O)NC3CC3)n2C)cc1 | inactive | 16.2% | – |
| CCOC(=O)c1ccc(NC(=O)c2nc[nH]c2C(=O)N2CCc3ccccc3C2)cc1 | inactive | 9.14% | – |
| CCn1c(CCNC(=O)c2ccc(Cl)cc2)n[nH]c1=S | 1.84 µM (active) | 24.6% | – |
| CCOC(=O)N1CCN(C(=O)CSCC(=O)Nc2nc(-c3ccccc3)cs2)CC1 | inactive | -8.7% | – |
| CC(C)c1nc2sc3c(=O)[nH]cnc3c2c2c1CCC2 | inactive | -2.67% | – |
| CCc1ccc(NC(=O)c2ccc(NC(=O)C3CCCO3)cc2)cc1 (centres undefined) | inactive | 8.55% | – |
| CN(C(=O)c1ccc(Cl)c(S(=O)(=O)N2CCOCC2)c1)c1ccccc1C(=O)O | 0.82 µM (active) | -5.89% | – |
| CCn1cc(CN2CCC(n3nccc3NC(=O)c3ccc(OC)cc3)CC2)cn1 | inactive | -5.94% | – |
| Cc1ccc(-c2cc([C@H]3[C@H]4C=CC[C@@H](C)[C@@H]4C(=O)N3Cc3ccccc3)ccc2F)cc1 | inactive | -1.15% | – |
| CCOC(=O)CN1NC2(CCC(C)CC2)NC1=S (centres undefined) | 18.4 µM (active) | 16.5% | – |
| Cc1cc(C)n2c(SCc3c(C)noc3C)nnc2n1 | inactive | 2.46% | – |
| COc1cc(OC)c(CN2CCCN(C)CC2)cc1Br | inactive | 15.5% | – |
| CCS(=O)(=O)N1Cc2ccccc2CC1C(=O)Nc1ccc(NC(C)=O)cc1 (centres undefined) | inactive | – | – |
| CC(=O)c1c(C)[nH]c2ccccc2c1=O | inactive | -9.21% | – |
| CCCCNC(=O)/C(C#N)=C/c1cccnc1 | 20.6 µM (active) | – | – |
| CC(C)CCNC(=O)CCc1nnc(COc2ccccc2)o1 | inactive | 3.37% | – |
| CCN1c2ccc(S(=O)(=O)N3CCOCC3)cc2N(Cc2ccc(OC)cc2)C1C (centres undefined) | inactive | 13.6% | – |
| Cc1nn(C)c(=S)n1-c1ccc(Cl)cc1 | inactive | 4.59% | – |
| CC(C)CNC(=O)NC(=O)CSc1nc2ccccc2n1CC(C)C | inactive | – | – |
| O=C(Nc1cccc(C(F)(F)F)c1)c1cccnc1NCCO | 9.2 µM (active) | 17.5% | – |
| Cc1[nH]c2ccccc2c1C(=O)C(=O)N1CCN(C(=O)c2ccco2)CC1 | inactive | 27% | – |

| Compound | Potency | cell number change | lipid storage change, negative = inhibition |
| --- | --- | --- | --- |
| O=C(c1ccccc1)N1CCN(C2CCCCC2)CC1 | inactive | 7.93% | – |
| CCOC(=O)c1c(-c2ccccc2)csc1NC(=O)CSc1nc(N)cc(N)n1 | inactive | 11.6% | – |
| CSc1nsc(SCC(=O)N2CCc3ccccc32)n1 | inactive | -10.2% | – |
| COc1ccccc1NC(=O)N1C2CCCC1CC(NC(=O)c1ccccc1)C2 (centres undefined) | inactive | 9.36% | – |
| CCS(=O)(=O)N1CCN(S(=O)(=O)c2ccc3ccccc3c2)CC1 | inactive | 16.6% | – |
| COc1ccc(C2(c3ccc(OC)cc3)NC(=O)N(CC(=O)N3CCOCC3)C2=O)cc1 | 0.231 µM (active) | 8.58% | – |
| CSc1nc(-c2ccc(Cl)cc2)c(C#N)c(=O)[nH]1 | inactive | -0.138% | – |
| Cc1cccc(NC(=S)NCCc2ccc(S(N)(=O)=O)cc2)c1C | inactive | -9.26% | – |
| CCC(C(=O)NC(C)(C)C)N(Cc1ccccc1Cl)C(=O)c1snc(C(N)=O)c1N (centres undefined) | inactive | -22.3% | – |
| COc1cccc(CNC(=O)COc2cccc3c2OC(C)(C)C3)c1 | inactive | – | – |
| CNC(=O)NC(=O)COc1ccc2oc3c(c2c1)CCCC3 | 0.58 µM (active) | 18.9% | – |
| Cc1cc(NC(=O)CCC(=O)N(CC(=O)NCC2CCCO2)c2ccc(Cl)c(Cl)c2)no1 (centres undefined) | inactive | 10.4% | – |
| COc1ccc(CCNc2ncnc3sc(C)cc23)cc1OC | 4.11 µM (active) | -27% | – |
| O=S(=O)(c1ccc(Cl)cc1)c1cnc2ccccc2n1 | 29.1 µM (active) | -118% | – |
| CCOC(=O)c1sc(NC(=O)CSc2n[nH]c(-c3ccccc3)n2)c(C#N)c1C | inactive | – | – |
| O=C(Nc1cccc(F)c1)NC1CCCCC1 | inactive | -7.64% | – |
| Cc1cccc(C(=O)NNc2ncnc3c2cnn3C)c1 | inactive | 3.73% | – |
| O=C(Nc1cccc2ncccc12)c1ccc(-c2ccc(Br)cc2)o1 | inactive | -12.1% | – |
| C=CCOc1ccc(-c2nc3c(c(=O)[nH]c(=O)n3CCCC)n2C)cc1Br | inactive | 12.1% | – |
| CC1CCN(c2ccc(NC(=O)c3cccnc3)cc2)CC1 | 20.6 µM (active) | -20.1% | – |
| CCCCn1c(N)c(N(CCOC)C(=O)C2CCN(S(=O)(=O)c3ccc(C)cc3C)CC2)c(=O)[nH]c1=O | – | – | 17.2% [at 0.0737 µM] (inactive) |
| COc1cc(C(=O)NCc2nnc(SCC(=O)Nc3cccc(C(F)(F)F)c3)o2)cc(OC)c1OC | 9.2 µM (active) | -27.5% | – |
| COc1ccc2c(c1)c(C(=O)N/N=C/c1ccc(Br)cc1)c(C)n2C | inactive | 12% | – |

| Compound | Potency | cell number change | lipid storage change, negative = inhibition |
| --- | --- | --- | --- |
| Cc1cc(C)cc(NC(=O)CCCN2C(=O)C(c3ccccc3)Oc3cccnc32)c1 (centres undefined) | -12% | – | – |
| O=c1[nH]c2ccccc2nc1Cc1ccc(Cl)cc1 | inactive | 6.67% | – |
| CC(C)(C)c1ccc(/C=N/NC(=O)c2ccccn2)cc1 | inactive | 6.33% | – |
| COc1ccc(CC(=O)NC2CC2)cc1OC | inactive | 20.4% | – |
| CCOc1ccccc1NC(=O)C1CCCN(S(=O)(=O)c2cccc3nsnc23)C1 (centres undefined) | inactive | -15.5% | – |
| O=C(c1ccc(C(F)(F)F)cc1)C1CCCN(Cc2cccn2-c2ncccn2)C1 (centres undefined) | inactive | 20.4% | – |
| COCCn1c(=O)[nH]c2cc(C(=O)N3CCN(c4ccccc4F)CC3)ccc2c1=O | 11.6 µM (active) | -14.1% | – |
| CC(=O)c1cccc(N(CC(=O)NC2CCCCC2)C(=O)CNC(=O)c2cccs2)c1 | inactive | 16.1% | – |
| O=C(c1c(F)cccc1F)N(C1CCCCC1)C1CCCCC1 | inactive | -23% | – |
| Cc1nc(SCC(=O)NC(=O)NCCC(C)C)c2c(-c3cccs3)csc2n1 | inactive | 8.46% | – |
| O=C(c1sc(N2CCOCC2)nc1-c1ccccc1)N1CCCCC1 | inactive | 3.25% | – |
| COc1ccc(C(=O)CSc2nnc(C3CC3)n2N)cc1 | inactive | -1.83% | – |
| Cc1ccc(-c2nnc(N3CCCCC3)c3ccccc23)cc1 | inactive | -9.5% | – |
| CCc1ccccc1NC(=O)CSc1nnc(Cn2cnc3ccccc32)o1 | inactive | -13.9% | – |
| COc1ccc(Cl)cc1NS(=O)(=O)c1cccc(C(=O)NCC2(N(C)C)CCCCC2)c1 | 32.6 µM (active) | -25.5% | – |
| CC(C)(C)NC(=O)NC(=O)COC(=O)Cn1cnc2ccccc2c1=O | inactive | -17.2% | – |
| O=C(C1COc2ccccc2O1)N1CCCC1 (centres undefined) | 6.51 µM (active) | 0.347% | – |
| C[C@H](NC(=O)c1nc[nH]c1C(=O)N[C@@H](Cc1ccccc1)C(=O)OC(C)(C)C)C(=O)OCc1ccccc1 | 14.6 µM (active) | 26.3% | – |
| O=C1OCCC1Sc1nnc(-c2ccc3c(c2)OCO3)o1 (centres undefined) | inactive | 15.3% | – |
| Fc1ccc(COc2ccc(-c3nnco3)cc2)c(Cl)c1 | inactive | 3.42% | – |
| Cc1cc(=O)n2nc(N3CCCC(C(=O)NCc4ccccc4C)C3)sc2n1 (centres undefined) | inactive | 0.288% | – |
| Cc1cn(C2CCC(CO)O2)c(=O)[nH]c1=O (centres undefined) | inactive | 27% | – |
| CCN=C1S/C(=C\c2ccc(Sc3ccc(Cl)cc3)o2)C(=O)N1CC | inactive | -1.66% | – |

| Compound | Potency | cell number change | lipid storage change, negative = inhibition |
| --- | --- | --- | --- |
| O=C(CN(Cc1ccc(F)cc1)S(=O)(=O)c1ccccc1)N1CCCCC1 | inactive | -14.4% | – |
| NC(=O)C1CCN(C(=O)CSc2nc3ccccc3s2)CC1 | 16.4 µM (active) | 5.89% | – |
| CC1=NN(C(=O)Cc2ccc([N+](=O)[O-])cc2)C(O)(C(F)(F)C(F)(F)F)C1 (centres undefined) | inactive | 24% | – |
| CCN1C(=O)[C@H]2[C@@H](c3ccc(C)cc3)N3C(=O)N(c4ccc(C(F)(F)F)cc4)C(=O)[C@@]3(CC(C)C)[C@H]2C1=O | 18.4 µM (active) | 11.1% | – |
| CN(C(=O)c1ccccc1Cl)c1ccccc1 | inactive | – | – |
| Cc1ccn2cc(-c3cccc(S(=O)(=O)N4CC(C)OC(C)C4)c3)nc2c1 (centres undefined) | inactive | 5.5% | – |
| Cn1c(=O)c(C(=O)NNC(=O)c2ccccc2Br)c(O)c2ccccc21 | inactive | 7.83% | – |
| COc1cccc(NC(=O)C2C3C=CC4(O3)C2C(=O)N(CCCN2CCCC(C)C2)C4C(=O)NC2CCCCC2C)c1 (centres undefined) | inactive | -4.5% | – |
| CCCCc1ccc(NC(=O)CSc2nc(=O)n(CCCN3CCOCC3)c3c2CCC3)cc1 | inactive | 12.5% | – |
| Cc1ccc(-c2nc3ccccc3[nH]2)cn1 | inactive | 10.6% | – |
| NC(=O)c1ccsc1NC(=O)COC(=O)COc1ccccc1F | inactive | -3.04% | – |
| FC(F)(F)c1ccccc1-n1c(CN2CCCCC2)n[nH]c1=S | inactive | -9.97% | – |
| Cc1ccc([N+](=O)[O-])cc1NC(=O)CN(C)CCOc1ccccc1 | inactive | 12% | – |
| COCCCn1c(C(=O)NC2CCCCC2C)cc2c(=O)n3cccc(C)c3nc21 (centres undefined) | 20.6 µM (active) | 8.96% | – |
| CCC(Sc1nc(N)cc(N)n1)C(=O)O (centres undefined) | 20.6 µM (active) | -9.76% | – |
| Cc1cc(C)cc(NC(=O)CSc2nc3ccccc3nc2N2CCCCC2)c1 | inactive | 10.1% | – |
| CC1(C)CC(NC(=O)c2cc(S(=O)(=O)N3CCOCC3)c(Cl)cc2Cl)CC(C)(C)N1 | inactive | -3.63% | – |
| COc1cccc(NC(=O)C2C3C=CC4(O3)C2C(=O)N(CCCN2CCCCC2)C4C(=O)NC2CCCCC2)c1 (centres undefined) | inactive | 1.59% | – |
| CCOc1ccc(CCNC(=O)C2CCCN(S(=O)(=O)N3CCOCC3)C2)cc1OCC (centres undefined) | inactive | 0.288% | – |
| O=C(Nc1ccccc1)N(CCN1CCOCC1)Cc1cccc(Cl)c1 | inactive | -10.2% | – |
| Cc1ccc(C)c(Cn2c3ccccc3c3cnn(CC(=O)NCc4ccccn4)c(=O)c32)c1 | inactive | 21.8% | – |
| O=C(COc1ccc(F)cc1)NCCCn1ccnc1 | 25.9 µM (active) | -6.85% | – |
